Sfp inh = blocks B. subtilis Sfp PPTase activity | Potency, µM, actives largely listed as inhibitors | 3.5% of 310,000 active | AID 1490 | Q9F4F7 | Biochemical Sfp PPTase activity, qHTS;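 further: the enzyme is Sfp with the accession as filed and its product quenches rhodamine fluorescence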
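Reaction rates are the 30-min fluorescence difference (ex 525, em 598 nm) in wells containing 15 nM Sfp, 5 uM rhodamine-CoA and 12.5 uM BHQ-2-YbbR at pH 7.6 with 10 mM MgCl2.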
VP16 counter = Gal4-VP16 reporter inhibition counter-screen | Drosophila S2 Gal4-VP16 UAS-luciferase, luminescence, 20 h | Potency, µM (top dose mostly 53.6 µM), actives largely listed as inhibitors | 3.5% of 310,000 active;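 further: Gal4-VP16 expression switched on by copper sulfate through the metallothionein promoter; nearly all actives have a fitted effect of over 50% in size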
Epigenetic derep = regulators of epigenetic silencing causing reporter derepression in mouse cells; murine LDR cells, GFP reporter derepression, 30 h; Potency, µM (highest dose often 53.9 µM), most hits filed as activators; 0.2% of 280,000 active; further: nearly all actives have a fitted effect of over 60% in size
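GFP-positive cell count by laser-scanning cytometry (objects 20–120 um) after 30 h, 37 C compound exposure of murine LDR cells; reporter is CMV-GFP integrated at a silenced locus, inducible by HDAC or DNMT inhibitors.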
RORgamma inh = ROR gamma (mouse) transcription inhibition; Potency, µM (doses to about 53.6 µM), most hits filed as inhibitors; 5.4% of 310,000 active; Drosophila S2 Gal4-RORgamma UAS-luciferase reporter, 20 h; further: nearly all actives have a fitted effect of over 60% in size
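ROR gamma transcriptional activity was tracked as Gal4-UAS luciferase output in stably transfected Drosophila Schneider cells, with compound added 1 hr before 700 uM copper sulfate induction and a 20 hr ambient-temperature incubation.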
PINK1 expr mod = PINK1 expression modulation | Potency, µM (highest dose often 76.6 µM), usual class: activators | AID 624263 | PINK1 immunofluorescence, high-content cytometry, 24 h | 0.2% of 410,000 active; active means well fitted activation curve with a large enough effect; inconclusive means small, poorly fitted or top-dose-only effect; cell line not stated here; further: nearly all actives have a fitted effect of over 65% in size
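Fluorescence from anti-PINK1 antibody, together with nuclear and cell stains, was scanned on a laser-scanning cytometer. Before staining, stable-line cells were incubated 24 hours with compounds at 5 concentrations; primary antibody 12 h at 10 degrees C.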
ClpP mod = qHTS Assay for Activators of ClpP | ATP-dependent Clp protease proteolytic subunit (Bacillus subtilis (strain 168)), P80244 | purified B. subtilis ClpP, FRET peptide cleavage, 20 min | Potency, µM (titrated, usually from 57.5 µM) | 1.9% of 340,000 active | AID 651965, 2013; active means well fitted falling curve with a large enough effect; inconclusive means small, poorly fitted or top-dose-only effect; inactive means no such curve, though single readings can be large or run the other way; further: the source files actives as falling curves though it sought activators and does not explain the sign; nearly all actives have a fitted effect of over 65% in size
Target sequence (P80244 whole entry, looked up): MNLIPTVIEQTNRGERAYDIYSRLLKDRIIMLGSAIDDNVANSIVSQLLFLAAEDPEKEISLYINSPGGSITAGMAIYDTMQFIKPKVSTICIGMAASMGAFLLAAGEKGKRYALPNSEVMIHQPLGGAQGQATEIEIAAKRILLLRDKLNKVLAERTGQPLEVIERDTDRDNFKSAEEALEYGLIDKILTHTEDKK
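ClpP 10 microg/mL final, pH 8 Tris/KCl buffer with BSA, glycerol, Tween-20; compound pinned in; FRET-FV substrate; RT 20 min; Ex320/Em430; ΔFRET vs ADEP 5.8 microM, DMSO, no enzyme.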
A number is an active result; 0 = inactive; ? = inconclusive; - = no result given. The list is not random: actives were taken first. Their share in the collection is about 8.1%. Unless noted, the call rests on the fitted dose curve; in most records, active means well fitted curve in the direction sought with a large enough effect; inconclusive means small, poorly fitted or top-dose-only effect, or another doubt; inactive means no such curve, though single readings can be large; an effect the other way counts as inactive or inconclusive.

SMILES	Sfp inh	VP16 counter	Epigenetic derep	RORgamma inh	PINK1 expr mod	ClpP mod
C=CCN=Cc1c(C)[nH]n(-c2ccccc2)c1=O	0	0	0	0	0	0
CN(c1ccccc1)S(=O)(=O)c1ccc(C(=O)Nc2ccncc2)cc1	-	-	-	-	0	0
CSc1ccc(-c2ccco2)nn1	32µM	0	0	0	0	0
COc1ccc(-n2ncc3c(N4CCCCC4)ncnc32)cc1	0	2µM	0	5µM	0	0
CCCNC(=O)Cn1sc2nc(C)cc(C)c2c1=O	1.78µM	?	0	?	0	0
COc1cccc(/C=C(\C#N)C(=O)Nc2ccc(NC(C)=O)cc2)c1OC	-	-	0	-	0	0
Cc1cc([N+](=O)[O-])c(C)cc1-c1ccc(/C=N/NC(=O)c2cccnc2)o1	0	?	0	8.9µM	0	0
O=C(NCc1nnc2n1CCN(Cc1cc(F)cc(F)c1)CC2)c1cccc(F)c1	-	-	-	-	0	-
CCOC(=O)N1CCN(C(=O)c2ccc3c(c2)N(CC)CCS3)CC1	50.1µM	0	0	0	0	0
Cc1cccc(NC(=S)NNc2ncc(C(F)(F)F)cc2Cl)c1	0	13µM	0	16µM	20µM	0
Cc1ccc(S(=O)(=O)CCC(=O)NCCN2C(=O)S/C(=C\c3ccccc3)C2=O)cc1	0	0	0	?	0	0
Cc1cccc(CS(=O)(=O)c2ncc(Cl)c(C(=O)NCc3ccc4c(c3)OCO4)n2)c1	0	3.2µM	-	6.3µM	0	0
CCn1c(/C=C/N(C(C)=O)c2ccccc2)[n+](CC)c2ccc(Cl)cc21	0	0	0	0	0	0
N#C/C(=C\c1coc2ccccc2c1=O)C(N)=S	0	?	0	13µM	0	-
COc1ccc(C(=O)Nc2ccc(N3CCN(C)CC3)cc2)cc1[N+](=O)[O-]	0	0	0	0	0	0
CC=C(Cl)Cl	-	0	-	0	-	-
Cc1ccc(C)c(OCCCC(=O)O)c1	0	0	0	0	0	0
Cc1ccc(-c2csc(Nc3ccc(S(N)(=O)=O)cc3)n2)o1	10µM	?	0	0	0	-
O=c1c(Cl)c(NCCO)ncn1-c1ccccc1	0	0	0	0	0	28.2µM
CSc1ccc(CNC(=O)c2cc3cc(S(=O)(=O)N4CCCCC4)ccc3n2C)cc1	-	-	0	-	0	?
COc1ccccc1N/N=C/c1ccc2c(c1)OCO2	0	0	0	?	0	0
CN(C)CCN(C(=O)c1cccc2ccccc12)c1nc2cc3c(cc2s1)OCO3	79µM	0	-	0	0	0
C/C(=N\NC(=O)c1cccc([N+](=O)[O-])c1)c1cccc(NC(=O)C2CC2)c1	0	0	0	0	0	-
COc1ccc(-n2c(=S)[nH]c3cc(C(=O)Nc4ccc(F)cc4)ccc3c2=O)c(OC)c1	0	18µM	-	10µM	0	-
COc1ccc(OC)c(-c2cc(C(=O)N/N=C/c3cc(OC)c(OC)cc3OC)c3ccccc3n2)c1	-	-	-	-	0	-
SMILES	Sfp inh	VP16 counter	Epigenetic derep	RORgamma inh	PINK1 expr mod	ClpP mod
COc1ccc2nc(SCC(=O)c3c(C)[nH]c4ccccc34)nc(C)c2c1	-	-	0	-	0	0
C=C[C@H](CC(C)C)N(Cc1ccccc1)S(=O)(=O)N(Cc1ccccc1)[C@H](C=C)CC(C)C	-	-	-	-	-	0
COc1cccc(F)c1C(C[N+](=O)[O-])c1c(N)n(C)c(=O)n(C)c1=O (stereo unspecified)	0	11µM	?	7.1µM	0	0
N#Cc1c(C(F)(F)F)cc(-c2cccs2)nc1SCC(=O)Nc1cccc(C(F)(F)F)c1	-	-	16µM	-	?	0
O=C(NCc1ccco1)c1nc2c(nnn2Cc2ccccc2Cl)c(=O)[nH]1	0	7.9µM	0	14µM	0	0
O=C(O)Cc1sc(-c2ccccc2)nc1-c1ccccc1	0	0	0	0	0	32µM
Cc1c(C(=O)NCCc2ccncc2)cnn1-c1nccc(-c2ccccc2C(F)(F)F)n1	-	-	-	-	0	-
O=C(NCc1cccs1)c1ccc2c(=O)n3nc(Nc4ccccc4)sc3nc2c1	-	-	0	-	0	0
O=C(C[n+]1cc(-c2ccccc2)n2c1CCC2)Nc1nc(-c2ccccc2)cs1	56µM	?	0	?	0	0
C[C@@]12C=Cc3occc3[C@H]1CC[C@]13CC(=O)[C@@H](CC[C@H]12)C3	0	0	-	0	-	-
CCN1CCC(N(Cc2ccc(F)cc2)C(=O)Nc2cccc(C(F)(F)F)c2)CC1	-	-	0	-	0	0
Cn1c2ccccc2c(=O)c2cc(C#Cc3ccccn3)ccc21	0	?	-	?	0	0

Screening data (PubChem)
